In the library only some 1.1% were active in any assay of this set; here they are far more common.
AmpC inh no detg: qHTS Inhibitors of AmpC Beta-Lactamase (assay without detergent); AmpC nitrocefin hydrolysis, absorbance 480 nm, 0.0001% Triton; Potency, µM (highest dose often 57.1 µM), for the others: at the top dose activity change, negative = inhibition, most hits filed as inhibitors; P00811; AID 485341, 2010; hit rate 0.52% among 330,000;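 also: plate controls were no compound for no effect and no enzyme for full effect; nearly all actives have a fitted effect of over 20% in size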
Target sequence (P00811 whole entry, looked up): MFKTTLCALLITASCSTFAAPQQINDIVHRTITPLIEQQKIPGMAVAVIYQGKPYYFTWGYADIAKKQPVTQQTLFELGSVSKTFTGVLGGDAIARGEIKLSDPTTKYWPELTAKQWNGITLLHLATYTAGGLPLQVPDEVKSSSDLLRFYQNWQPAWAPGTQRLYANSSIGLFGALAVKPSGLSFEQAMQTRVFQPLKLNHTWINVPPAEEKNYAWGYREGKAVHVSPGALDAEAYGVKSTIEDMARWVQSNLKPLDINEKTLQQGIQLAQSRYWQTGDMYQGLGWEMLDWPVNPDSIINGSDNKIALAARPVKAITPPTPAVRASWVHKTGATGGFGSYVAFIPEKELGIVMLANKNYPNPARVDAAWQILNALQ
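20 mM phosphate pH 7.0 + 0.01% (detergent screen) or 0.0001% Triton X-100; 5.3 nM AmpC reagent; cpd preinc 15 min RT; nitrocefin (800 uM stock) to start; A480 q20 s × 4 min; Activity was normalised to no-enzyme and no-compound control wells.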
VACV Venus inh: qHTS for Stage-Specific Inhibitors of Vaccinia Orthopoxvirus: Venus Reporter Primary qHTS; AID 720580, 2013; Vaccinia virus Venus reporter expression, fluorescence; Potency, µM (doses to about 36.5 µM), for the others: top-dose activity change, negative = inhibition, actives largely listed as inhibitors; hit rate 0.46% among 330,000; calls by dose curve; tested in A549 cells; also: nearly all actives have a fitted effect of over 30% in size
AmpC inh detg: qHTS Inhibitors of AmpC Beta-Lactamase (assay with detergent); AmpC hydrolysis of nitrocefin, absorbance 480 nm, 0.01% Triton; hit rate 0.041% among 370,000; AID 485294, 2010; Potency, µM (highest dose often 114 µM), for the others: at the top dose activity change, negative = inhibition, most hits filed as inhibitors;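 also: 0% = no-compound wells and -100% = no-enzyme wells; nearly all actives have a fitted effect of over 25% in size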
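AmpC (5.3 nM in the dispensed reagent) in 20 mM phosphate pH 7.0 with 0.01% (detergent screen) or 0.0001% Triton X-100 was preincubated with compounds for 15 min at room temperature. Nitrocefin was then added from an 800 uM solution, and hydrolysis was followed at 480 nm.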
VACV mCherry inh: qHTS for Stage-Specific Inhibitors of Vaccinia Orthopoxvirus: mCherry Reporter Primary qHTS. Vaccinia virus mCherry reporter infection, fluorescence. Potency, µM (top dose mostly 36.5 µM), for the others: top-dose activity change, negative = inhibition, hits mostly inhibitors. hit rate 0.63% among 310,000. AID 720579, 2013; calls by dose curve; tested in A549 cells; also: nearly all actives have a fitted effect of over 35% in size
* marks the source's active call; other numbers are inactive results; i = inactive; ? = inconclusive; · = not tested or not shown. Unless noted, calls follow the shape of the dose curve; as a rule, active = well fitted curve in the direction sought with a large enough effect; inconclusive = small, poorly fitted or top-dose-only effect, or another doubt; inactive = no such curve, though single readings can be large; an effect the other way counts as inactive or inconclusive. Unless noted, % is scaled to controls: 0 for no effect and ±100 for the full control effect; potency is read from the fitted curve at half-maximal effect.

SMILES	AmpC inh no detg	VACV Venus inh	AmpC inh detg	VACV mCherry inh
Cc1nn(-c2ccccc2)c(C)c1CC(=O)NCC1Cc2cc(-c3cncnc3)ccc2O1 (stereo not drawn)	·	2%	·	-11%
CN(C)CC1CCC/C(=C\c2ccc(OC(=O)c3ccc(Cl)cc3)cc2)C1=O (stereo not drawn)	·	?	·	-21%
CC(C)CC1C(C#N)=C(N)OC2=C1C(=O)CC(c1ccccc1)C2 (stereo not drawn)	28µM*	·	?	·
COc1ccccc1N1CCN(CCS(=O)(=O)c2cc(Cl)ccc2Cl)CC1	·	?	·	8.9µM*
COc1ccccc1C(=O)COC(=O)CCCN=C1NS(=O)(=O)c2ccccc21	-20%	-3%	0%	-14%
Cc1oc(-c2ccccc2NC(=O)C2CCC2)nc1CNC(=O)c1ccc2ccccc2c1	·	6%	·	-4%
Cc1cc(C)nc(SCC(=O)c2ccc(O)c(O)c2)n1	-23%	-22%	3%	?
Cc1cc(C(=O)Nc2cccc(-c3nc(CNC(=O)c4cc5ccccc5[nH]4)c(C)o3)c2)c(C)o1	·	-7%	·	-1%
N=c1n(CC(=O)c2ccc(Br)cc2)c2ccccc2n1Cc1ccccc1	-26%	11µM*	-2%	?
O=C(NCC1CCC2(CCN(Cc3ccccc3O)CC2)O1)C1CCCO1 (stereo not drawn)	·	-3%	·	-10%
Clc1ccc2c(N3CCOCC3)ccnc2c1	-1%	-21%	-11%	-5%
O=[N+]([O-])c1ccc(O)c(/C=N/Nc2nc3ccccc3[nH]2)c1	-25%	?	?	8.9µM*
CC[C@H](C)[C@@H]1NC(=O)[C@@H](CC(C)C)NC(=O)[C@H](C(C)C)NC(=O)[C@H]2CSSC[C@H](NC1=O)C(=O)N2	·	4.5µM*	·	5µM*
O=C(/C=C/c1ccccc1O)c1ccco1	-25%	13µM*	?	?
COc1cc2cc(C(=O)N3CC(COS(C)(=O)=O)c4ccc(O)cc43)[nH]c2c(OC)c1OC (stereo not drawn)	·	35µM*	·	?
C/C(=C\c1ccco1)CN1CCOc2ccc(CN3CCC(Oc4cccnc4)CC3)cc2C1	·	5%	·	-1%
C=CCC[C@@H](Cc1ccc(F)cc1)C(=O)OC[C@@H](Cc1c[nH]c2ccccc12)NC(=O)[C@@H](CC=C)CC(=O)NCCO	230%	-28%	·	i
CCCCC(=O)NC(c1ccccc1OC)c1ccc2cccnc2c1O (stereo not drawn)	-18%	-28%	0%	7.9µM*
COc1ccc(NC(=O)Cc2ccc(Cl)c(Cl)c2)cn1	-38%	-13%	1%	i
COc1cc(=O)n2c(c1C(=O)NCc1nccs1)CCN(Cc1ccccc1F)CC2	·	-17%	·	-5%
COc1ccc(N(C(=O)c2ccco2)C(C(=O)NC2CCCCC2)c2cccs2)cc1OC (stereo not drawn)	52%	-11%	?	·
CN(C)S(=O)(=O)c1ccc(C(=O)Nc2cc(S(=O)(=O)Nc3ccccc3Cl)ccc2N2CCCCC2)cc1	3.2µM*	-6%	-4%	-16%
C[C@@H]1CN([C@@H](C)CO)C(=O)Cc2cc(NC(=O)Nc3ccc(C(F)(F)F)cc3)ccc2O[C@@H]1CN(C)S(=O)(=O)c1ccc(Cl)cc1	38%	11µM*	·	?
COc1ccccc1-c1cc(NC=O)c2ncc(-c3cccc(C(C)=O)c3)n2c1	·	?	·	7.9µM*
CS(=O)(=O)N1CCN(c2ccc(NC(=O)c3ccc([N+](=O)[O-])o3)cc2)CC1	-28%	·	-1%	·
SMILES	AmpC inh no detg	VACV Venus inh	AmpC inh detg	VACV mCherry inh
Oc1c(Cl)cc(CN2CCCCC2)c2cccnc12	-13%	·	1%	·
Cc1ccccc1-c1cccc(CN2CCc3nnc(C(C)NC(=O)c4cccnc4)n3CC2)c1 (stereo not drawn)	·	-11%	·	-19%
COc1ccc(Cl)cc1NC(=O)COc1ccc(S(=O)(=O)N2CCOCC2)cc1C	-19%	5%	28µM*	-1%
Cc1cc(C)c2c(N)c3cccc(C)c3nc2n1	-34%	10µM*	-8%	10µM*
CCOC(=O)c1c(-c2ccc(C)o2)csc1NC(=O)CSc1nnnn1-c1ccccc1	11µM*	-7%	-12%	-13%
Cc1ccc2[nH]c3c(c2c1)CN(C(=O)CC1(c2ccccc2)CC(=O)N(Cc2cccnc2)C1=O)CC3 (stereo not drawn)	·	-17%	·	-13%
CCN(CC)c1ccc(-c2sc(Nc3ccccc3)n[n+]2-c2ccc(F)cc2)cc1	-13%	?	-1%	i
O=C(NCC1CCCCC1)C1(CC2CC(c3cccc(Br)c3)=NO2)CCNCC1 (stereo not drawn)	164%	10µM*	6%	11µM*
Clc1ccccc1-c1nc(-c2ccccc2)n[nH]1	-4%	·	-2%	·
Cc1conc1NC(c1cccs1)c1ccc2cccnc2c1O (stereo not drawn)	-36%	·	?	·
COc1ccc(CN2CCC3(CC2)c2ccccc2[C@@H](NC(=O)c2ccco2)[C@@H]3OC)c(O)c1	·	-3%	·	-17%
Cc1cc(C)n(C(C[N+](=O)[O-])c2ccc(Cl)cc2)n1 (stereo not drawn)	18µM*	-6%	2%	-20%
NC(=O)CC(NC(=O)Cc1ccc(Br)cc1)c1ccc(N2CCC(Br)CC2)c([N+](=O)[O-])c1 (stereo not drawn)	-3%	?	5%	i
C#CC(=O)N(c1cc(OC)ccc1OC)C(C(=O)NC1CCCC1)c1cccs1 (stereo not drawn)	19%	10µM*	-1%	11µM*
Cc1nc(N2CCN(C(=O)c3cccs3)CC2)c2c3c(sc2n1)CCCC3	48%	?	35µM*	?
Cc1cc(C)cc(NC(=O)[C@H](Cc2c[nH]c3ccccc23)NC(=O)[C@@H]2Cc3ccccc3CN2)c1	-21%	-20%	-7%	-26%
COc1ccc(O)c(/C=N/Nc2nc3ccccc3[nH]2)c1	-35%	-5%	1%	i
Cc1ccc(O)c(NC(=O)CSc2n[nH]c(C)c2[N+](=O)[O-])c1	-40%	?	?	2.5µM*
C/C(=N\NC(=O)C1COc2ccccc2O1)c1ccccn1 (stereo not drawn)	-18%	?	?	4.5µM*
CCN(CC)c1ccc2c(Cl)cc(=O)oc2c1	-17%	2%	0%	-14%
CCOC(=O)/C=C1\Nc2ccccc2SC1=O	20µM*	-16%	-10%	-16%
NC(=O)c1cccc(-c2cnc(N)c(C(=O)c3cccnc3)n2)c1	·	?	·	6.3µM*
Cc1c(C(=O)NCCN2CCOCC2)cnn1-c1nccc(-c2cc3ccccc3o2)n1	·	-12%	·	-6%
C[C@@H]1C=CC(=O)O[C@@H]1c1ccc(Cl)cc1	-13%	3.5µM*	-8%	?
Cc1cc(=O)[nH]c(SCC(=O)Nc2ccc(Br)cn2)n1	1.3µM*	-6%	4%	-12%
O=C(NCC1CCCO1)c1cc2ccccc2cc1O (stereo not drawn)	-16%	-15%	-6%	-18%
NC(=S)N/N=C1/CCSc2ccc3ccccc3c21	-33%	?	?	14µM*

Screens as filed in PubChem.
